This is an account of results in ChEMBL document CHEMBL4513149, “CO-ADD screening of MMV (CH) - MMV compounds” (2021).

The structures appear in SMILES notation. Measured potencies and affinities stand elsewhere.

The test system of one assay is Klebsiella pneumoniae. As to conditions: Concentration 20 uM; ASSAY_TEST Inhibition of Bacterial Growth; detection method Absorption (OD600); MEDIA CAMHB; plate type 384well; NBS; CORNING #3640; time 18 hr.
Another assay relates to Candida albicans. The note with it: 20 µM.
A further assay has as its system Cryptococcus neoformans. The note with it: Concentration 20 uM; ASSAY_TEST Inhibition of Fungal Growth; detection method Resazurin; Absorption (OD600-OD570); plate type 384well; NBS; CORNING #3640.

Consider `N#Cc1nc(-c2ccccc2F)oc1NCCc1ccccc1`, for which the values for the Inhibition in the assay with Klebsiella pneumoniae, in the assay on Candida albicans and with Cryptococcus neoformans were 12.11%, 6.96% and -3.78%, respectively.

Regarding `c1cc(C2=NCCN2)cc(-c2cc(-c3ccc(C4=NCCN4)cc3)no2)c1`, the values for the Inhibition in the assay with Klebsiella pneumoniae, in the assay on Candida albicans and in the assay with Cryptococcus neoformans were 11.59%, 2.32% and -10.15%, respectively.

For `FC(F)(F)c1cccc(-c2nc3c(NCc4ccncc4)nccc3[nH]2)c1`, the Inhibition in the assay with Klebsiella pneumoniae stood at 6.33%; with Candida albicans it was 3.63%; with Cryptococcus neoformans, 5.66%.

As to `CCNC(=O)C(C)Nc1nc(-c2cccnc2)nc2sc(C)c(C)c12` (stereo unspecified), the Inhibition was -9.71% in the assay on Klebsiella pneumoniae, 5.77% with Candida albicans and -4.41% in the assay on Cryptococcus neoformans.

On to `Nc1nccc2ccc(-c3ccc4nccn4c3)cc12`, for which the Inhibition was 18.72% in the assay with Klebsiella pneumoniae, 2.07% in the assay on Candida albicans and -1.17% in the assay on Cryptococcus neoformans.

Turning to `COc1ccc(-c2cnc3ccc(NCc4ccc(S(N)(=O)=O)cc4)nn23)cn1`, the Inhibition is 16.22% with Klebsiella pneumoniae, 4.45% with Candida albicans and -9.08% with Cryptococcus neoformans.

As for `CN(C(=O)c1cc2c(-c3cncnc3)cccc2[nH]1)c1ccccc1`, the Inhibition in the assay on Klebsiella pneumoniae is 10.84%; with Candida albicans it was 6.97%; in the assay on Cryptococcus neoformans, -9.57%.

As for `O=C(C1CCN(c2nnnn2-c2ccccc2)CC1)N1CCc2ccccc2C1`, the figures for the Inhibition in the assay with Klebsiella pneumoniae, with Candida albicans and in the assay on Cryptococcus neoformans were 12.73%, 2.89% and -8.99%, respectively.

Consider `CC(C)(C)n1nc(Cc2ccc(F)c(Cl)c2)c2c(N)ncnc21`, for which the figures for the Inhibition in the assay on Klebsiella pneumoniae, in the assay on Candida albicans and with Cryptococcus neoformans were 9.52%, 4.75% and -6.05%, respectively.

With `O=C(c1ccc(NCCO)cc1)C1C[C@H]1c1ccc(Cl)cc1` (stereo partly specified), the Inhibition in the assay with Klebsiella pneumoniae was found to be 5.98%; in the assay on Candida albicans, 6.88%; with Cryptococcus neoformans, 2.16%.

For the compound `COc1ccc(S(=O)(=O)Nc2ccc(CN3CCN(C(=O)c4cccc(C#N)c4)CC3)cc2)cc1`, the Inhibition with Klebsiella pneumoniae was 6.9%; in the assay on Candida albicans, 1.12%; in the assay with Cryptococcus neoformans, -8.14%.

Regarding `CC(C)(C)C(=O)N(CCCCCCN1C[C@H](O)[C@@H](O)[C@H](O)[C@H]1CO)C1CCCCCC1`, the Inhibition is 7.47% in the assay with Klebsiella pneumoniae, 0.83% in the assay on Candida albicans and -2.01% in the assay on Cryptococcus neoformans.

Broadly, the Inhibition is the drop in the measured response relative to a control, in per cent.
